PubChem BioAssay (NCI)
This is part of a sample that, as a whole, favours compounds with a hit. Of some 83,000 tested, about 20% had one in any assay.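 Plates (96-well) were seeded with cells, treated with compound at one concentration, and incubated for 48 hours before percent growth was determined.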 Values without a mark were called inactive. Calls of active or inactive are those of the source.

Tested on: HOP-62 NSCLC
Experiment: NCI-60 one-dose screen, 48 h (100 = growth as untreated, 0 = no growth, -100 = all killed)
Conditions: 10 µM
Description: Growth inhibition of the HOP-62 human Non-Small Cell Lung tumor cell line is measured as a screen for anti-cancer activity. Cells are grown in 96 well plates and exposed to the test compound for 48 hours. Compounds are tested at a single concentration, which is 10^-5 M for most compounds. The reported endpoint is percent growth (GI% or GIPRCNT), where numbers from 0 - 100% represent growth inhibition, and numbers from -100% - 0 represent cell death. For example, a value of 40 represents 60% growth inhibition. A value of 0 means no net growth occurred over the course of the experiment. A value of -40 indicates 40% of cells at the beginning of the experiment died by the end of the experiment. A value of -100 means all cells are dead at the end of the experiment.
NCI-60 Human Tumor Cell Lines Screen was performed using the standard one-dose NCI protocol, which is described in more detail at https://dtp.cancer.gov/discovery_development/nci-60/default.htm.
Compounds with GIPRCNT values below 10 were considered active. Activity score was based on GIPRCNT using the following formula: […]
Score is 0 for GIPRCNT values of 100 or above, 50 for GIPRCNT values of 0, and 100 for GIPRCNT values of -100.

SMILES	growth
O=C(CS(=O)(=O)c1oc(-c2ccc(Cl)cc2)nc1S(=O)(=O)c1ccc(Cl)cc1)N1CCOCC1	84.3%
O=c1[nH]c2ccccc2cc1CSc1ccc(Nc2nccc(-c3ccc(Cl)cc3)n2)cc1	-68% (active)
CN(C)CCNC(=O)OCCCCOc1cc(O)c2c(=O)cc(-c3ccccc3)oc2c1	2.14% (active)
Cc1cc(C)cc(Oc2cccc(-c3c(C)nnn3C3CCN(CCN(C)C)CC3)n2)c1	42.5%
COc1ccccc1[C@H]1C(C(=O)c2ccc(Cl)cc2)C2(N[C@@H]1c1ccccc1)C(=O)Nc1ccccc12 (stereo not given in full)	-21.9% (active)
Cc1ccc(-c2ccc(SCC(=O)Nc3ccc(S(N)(=O)=O)cc3Br)nn2)cc1	14.1%
CCOC(=O)C(Cc1ccccc1)N1C(=O)/C(=C/N2N=C(c3ccc(OC)cc3)CC2c2ccc3ccccc3c2)SC1=S (stereo not given)	-54.8% (active)
Cc1ccc(NCC(=O)Nn2c(COc3ccccc3)nc3ccccc3c2=O)cc1	27.4%
CCOC(=O)C1=C(N)N(c2ccccc2)C2=C(C(=O)CC(C)(C)C2)C1c1ccccc1OC (stereo not given)	102%
COC(=O)c1c(C(=O)OC)c2n(c1C)[C@@H]([C@@H](C)[C@H]1CC[C@H]3[C@@H]4CCC5=CC(=O)CC[C@]5(C)[C@H]4CC[C@]13C)SC2	64.1%
O=c1[nH]n(C(=S)N/N=C/c2ccc(F)cc2)c(=O)c2ccccc12	80.3%
COc1ccc(-c2nc(S(=O)(=O)c3ccc(C)cc3)c(S(C)(=O)=O)o2)cc1	84%
Cn1cc(/C=N/Nc2ccnc3cc(Cl)ccc23)c2ccccc21	-63.8% (active)
CN1CCN(c2ccc(Nc3nc(NCCCNC(=O)C4CCCCC4)c4sccc4n3)cc2)CC1	72.4%
Nc1n[nH]c2cccc(C#Cc3cccc(NC(=O)Nc4cc(C(F)(F)F)cc(C(F)(F)F)c4)c3)c12	-55.3% (active)
O=C(Nc1cccc(-c2cn(-c3ccc4oc(=O)ccc4c3)nn2)c1)Nc1cc(C(F)(F)F)cc(C(F)(F)F)c1	1.89% (active)
COC1=C[C@]23CCC(=O)N2CCc2cc4c(cc2[C@@H]3[C@@H]1OC(=O)CCCC(C)C)OCO4	70.5%
O=C(Cn1cc(CSc2nnc3oc4ccccc4n23)nn1)Nc1cccc(Cl)c1	72.9%
O=C(c1ccc(Cl)cc1)C1[C@H](c2ccccc2Br)[C@@H](c2ccccc2)NC12C(=O)Nc1ccc(Br)cc12 (stereo not given in full)	31.2%
COc1ccc(NC(=O)CSc2nnc(-c3ccc4nc(-c5ccc(Cl)cc5)[nH]c4c3)o2)cc1	74.6%

SMILES	growth
Cc1cc2nc3c4ccccc4n(CCO)c3nc2cc1C	68.8%
N#Cc1ccc(-c2nn(-c3ccc(C(=O)O)cc3)cc2CNc2cc(Cl)cc(Cl)c2)cc1	41.8%
CCOC(=O)c1sc(N/N=C(\C)c2ccc3c(c2)Nc2ccccc2S3)nc1C	43.7%
O=C(Cc1ccc2c(c1)CN(C1CCC(=O)NC1=O)C2=O)NCc1cccc2ccccc12 (stereo not given)	-23.1% (active)
O=C(c1ccc(Cl)cc1)C1[C@H](c2ccc(Br)cc2)[C@@H](c2ccccc2)NC12C(=O)Nc1ccc(Cl)cc12 (stereo not given in full)	-73.4% (active)
O=C(Nc1nc2ccc([N+](=O)[O-])cc2s1)Nc1cc(Cl)ccc1I	-44% (active)
COc1ccc(N(C)c2cc(C#N)nc3ccccc23)cc1/C=C/C(=O)NO	-48% (active)
O=C(CSc1nnc(-c2ccc3nc(-c4ccccc4)[nH]c3c2)o1)Nc1ccc(Br)cc1	92.2%
CC[C@]12C=CCN3CC[C@@]4(c5cc(C#CCNc6ccc(C)c(Nc7nccc(-c8cccnc8)n7)c6)c(OC)cc5N(C)[C@H]4[C@@](O)(C(=O)OC)[C@@H]1OC(C)=O)C32 (stereo not given in full)	64.2%
CC(=O)OC[C@@]1(C)C2CC[C@]3(C)C(CC=C4C5CC(C)(C)CC[C@]5(C(=O)Nc5ccccc5)CC[C@]43C)[C@@]2(C)C[C@@H](OC(C)=O)[C@@H]1OC(C)=O (stereo not given in full)	32.8%
COc1cc2c(cc1OC)/C(=C\c1sc(Nc3ccc(O)cc3)nc1O)C(C(=O)O)=N2	39.2%
CCCn1c(=O)c2[nH]c(-c3ccc(OCc4nc5ccccc5[nH]4)cc3)nc2n(CCC)c1=O	22.2%
O=C1Nc2ccc(Cl)cc2/C1=C/c1cccc(OCc2ccccc2)c1	32.9%
CCCCSc1nc(Nc2ccc(/C(C)=N/NC(N)=S)cc2)c(C#N)c(-c2ccc(F)cc2)n1	22.7%
CCOC(=O)CNC(=O)CN(Cc1ccccc1)C(=O)[C@@]1(C)CCC[C@]2(C)[C@H]3C[C@H]4C(C(C)C)=C[C@]3(CC[C@H]21)[C@@H]1C(=O)OC(=O)[C@@H]14	82.8%
CCCn1c(=O)c2[nH]c(-c3ccc(OCc4nc5ccc(C(F)(F)F)cc5[nH]4)cc3)nc2n(CCC)c1=O	87%
Cc1nn(-c2ccccc2)c2ncn(CC(=O)N/N=C/c3c[nH]c4ccccc34)c(=O)c12	95.6%
Cc1cccc(-c2nc(Nc3ccccc3C(=O)O)c3ccccc3n2)c1	46.2%
CCN1CCN(c2ccc(NC(=O)Nc3ccc4c(c3F)CCN4c3ccnc(C(=O)NC)c3)cc2C(F)(F)F)CC1	-49.3% (active)
CC(=O)NS(=O)(=O)c1ccc(NC(=O)CSC2=NC(c3ccccc3)C(C(C)=O)=C(C)N2)cc1 (stereo not given)	103%
